# Values joined by “and” are separate entries in the source; they are usually repeats but may differ in a detail not shown here. Equal entries are not always repeated. Screen size: about 16,000 compounds; about 2,600 (16%) were called active. About 20% were inconclusive and are not listed. The call rests on the fitted dose curve; in most records, active means well fitted curve in the direction sought with a large enough effect; inconclusive means small, poorly fitted or top-dose-only effect, or effect the other way; inactive means no such curve, though single readings can be large or run the other way. A selection follows.
# Target: Cytochrome P450 2D6 (Homo sapiens) (UniProt P10635)
# Assay: Cytochrome panel assay with activity outcomes
# Conditions: recombinant CYP, pro-luciferin dealkylation, luminescence, p450-cyp2d6; series mostly up to 57.1 µM; activity, negative = inhibition: at the top concentration
# On the % scale 0 is the no-effect control and ±100 the full control effect.
# Cytochrome P450 2D6 (Homo sapiens), sequence (P10635 whole entry, looked up): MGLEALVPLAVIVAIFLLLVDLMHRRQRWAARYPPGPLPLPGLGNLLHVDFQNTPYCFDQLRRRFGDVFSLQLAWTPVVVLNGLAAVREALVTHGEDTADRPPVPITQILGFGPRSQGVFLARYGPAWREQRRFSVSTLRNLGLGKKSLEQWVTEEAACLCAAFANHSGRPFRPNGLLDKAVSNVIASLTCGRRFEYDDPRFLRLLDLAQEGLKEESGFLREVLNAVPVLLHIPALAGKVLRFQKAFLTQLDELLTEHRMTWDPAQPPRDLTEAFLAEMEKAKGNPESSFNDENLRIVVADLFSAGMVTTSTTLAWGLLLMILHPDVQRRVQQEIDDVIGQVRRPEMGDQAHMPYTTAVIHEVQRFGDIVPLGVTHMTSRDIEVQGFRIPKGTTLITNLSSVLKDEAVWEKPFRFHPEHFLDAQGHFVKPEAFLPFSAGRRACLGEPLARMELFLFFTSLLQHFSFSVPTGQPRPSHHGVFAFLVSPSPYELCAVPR
Structure (SMILES),"activity, negative = inhibition",AC50
CCOC(=O)N/N=C1/C[C@@H](O)[C@@H](O)[C@@H]2[C@@H]3C(=O)N([C@@H](C)c4ccccc4)C(=O)[C@H]3CC[C@H]12,18.4% [at 11.4 µM] (inactive),–
Cc1ccc(S(=O)(=O)N2CCC(C(=O)O)(c3ccccc3)CC2)cc1,7.29% [at 11.4 µM] (inactive),–
CCc1cc2c(=O)[nH]cnc2s1,12.4% (inactive),–
CCC(C)[C@H](NC(=O)Nc1ccc(Oc2ccccc2)cc1)C(=O)O (some centres undefined),11.5% (inactive),–
O=C(NCc1cccnc1)[C@@H]1[C@@H](C(=O)O)[C@H]2CC[C@@H]1O2,8.3% [at 11.4 µM] (inactive),–
COc1ccc(N=Cc2ccc(CNS(=O)(=O)c3ccc(Cl)cc3)o2)cc1,15.2% (inactive),–
Cc1ccc(NC(=S)Nc2ccc(Br)cc2)cc1,-17.6% (inactive),–
COc1ccc(N2C(=O)CCC(C(=O)Nc3ccccn3)C2c2ccc(OC)c(OC)c2)cc1 (centres undefined),9.02% (inactive),–
OCCSCc1cc(Cl)cc(Cl)c1O,-5.19% [at 11.4 µM] (inactive),–
COc1ccc(N2CCc3c(C)nc4c(OC)cc(OC)cc4c32)c(OC)c1,–,0.1 µM (active)
COc1cc(NC(=O)c2ccccc2)c(OC)cc1NC(=O)CN1CCN(c2ccccn2)CC1,-3.63% (inactive),–
CCNC(=O)c1c(NC(C)=O)sc2c1CCCC2,4.74% (inactive),–
CC(=O)Nc1ccc(C(=O)NNC(=O)CCc2ccccc2)cc1,0.797% (inactive),–
COc1ncc2nc(-c3ccc(F)cc3)c(=O)n(Cc3ccc(F)cc3)c2n1,1.19% (inactive),–
N#Cc1ccccc1-c1ccc2ncnc(N3CCNCC3)c2c1,-13.2% (inactive),–
COc1cc(/C=C\C(=O)N2CCC=CC2=O)cc(OC)c1OC,-0.509% [at 25.6 µM] (inactive),–
O=c1nc(N2CCOCC2)ccn1-c1nc(-c2ccccc2)oc1-c1ccccc1,-8.85% (inactive),–
COc1ccccc1CCn1c(=O)c(-c2cn(C)c3ccccc23)nc2cncnc21,-10.1% (inactive),–
COc1ccc(/C(C)=N/NC(=O)c2ccc(CSc3cccc4cccnc34)cc2)cc1OC,-9.22% (inactive),–
COC(=O)Cn1cnc(=O)c(C#N)c1/C=C/N(C)C,3.9% (inactive),–
COc1ccc(-c2[nH]c(-c3ccc(C(=O)O)cc3)nc2-c2ccccc2)cc1,-3.85% (inactive),–
Cc1ccc(-n2c(-c3ccc(Br)cc3)c[n+]3c2CCc2ccc4cccnc4c2-3)cc1,–,1.41 µM (active)
O=C(CNC(=O)c1cccs1)NCC(=O)OCc1ccc(Cl)cc1Cl,–,3.55 µM (active)
Cn1c(C(=O)O)c(CC(=O)NCC2COc3ccccc3O2)c2ccccc21 (centres undefined),-7.48% (inactive),–
O=C(CN1CCCC1)N/N=C/c1ccc(-c2cccc(Cl)c2)o1,-20.7% (inactive),–

Structure (SMILES),"activity, negative = inhibition",AC50
CCOc1c2ccc(C(=O)NCCCCc3ccccc3)cc2nn1CC,–,0.794 µM (active)
Cn1c(=O)c(-c2cc(F)cc(F)c2)nc2cncnc21,0.609% (inactive),–
Cc1cc(C)n(-c2nc3ccccc3c(=O)n2OCc2ccc(Cl)cc2)n1,-58.9% (inactive),–
Cn1c(=O)n(-c2cccc(Cl)c2)c(=O)c2c3c(sc21)COC(C)(C)C3,6.87% (inactive),–
CCOC(=O)CSc1nnc(CSc2nc3sc4c(c3c(=O)[nH]2)CCCC4)n1-c1ccccc1,-29.7% (inactive),–
CN(C)C(=O)c1ccc(-c2nc(Nc3ccccc3)c3ccccc3n2)cc1,-14.8% (inactive),–
CN(c1ccccc1)c1nc(-n2ccnc2)nc(-n2ccnc2)n1,–,11.2 µM (active)
CC[C@H](NC(C)C)[C@H](O)c1ccc(O)c(O)c1,–,10 µM (active)
COc1ccc(-n2c(=O)c(-c3cccs3)nc3cnc(N4CCN(C)CC4)nc32)cc1,0.52% (inactive),–
Cc1cc(N)c2ccccc2[n+]1CCCCCCCCCC[n+]1c(C)cc(N)c2ccccc21,–,10 µM (active) and 15.8 µM (active)
CC(C)(C[C@@]1(C)NC(=O)NC1=O)OCc1ccccc1,1.81% [at 11.4 µM] (inactive),–
O=c1[nH]c2ccccc2n1CCCN1CCN(C(c2ccccc2)c2ccccc2)CC1,–,0.794 µM (active)
COc1ccc(O[C@H]2C=C[C@@H](c3ccccc3)O[C@H]2CO/N=C2/c3cc(OC)ccc3O[C@@H](c3cccc(OC)c3)[C@H]2O)cc1,-21.5% [at 11.4 µM] (inactive),–
Cc1cnc(CNc2cc(-c3ccccc3C(F)(F)F)ncn2)cn1,3.41% (inactive),–
CN(CCC(=O)O)S(=O)(=O)c1ccccc1,4.74% [at 11.4 µM] (inactive),–
CSc1ccc(Cl)c(C(=O)NCCOc2cc(C)ccc2C(C)C)c1,–,11.2 µM (active)
CO[C@@H]1COC(=O)[C@H](CCSC)NC(=O)C/C=C\[C@@H](C)COC(=O)[C@@H]2CCCN2C(=O)C/C=C\[C@H]1C,11.2% [at 11.4 µM] (inactive),–
O=P(O)(CCP(=O)(O)c1ccccc1)c1ccccc1,0.684% [at 11.4 µM] (inactive),–
O[C@H](CNc1ccccn1)c1ccccc1,–,1.58 µM (active)
Cc1ccc(NC(=O)C(C)N2C(=O)C3C4CC(C(Br)C4Br)C3C2=O)cc1 (centres undefined),-6.68% (inactive),–
CCCC(=O)Nc1nnc(CCN2CCCCC2)s1,–,15.8 µM (active)
Clc1ccccc1CSc1nnc(/C=C/c2ccccc2)o1,-13.5% (inactive),–
CSc1nc(C)cc(SC(C(C)=O)C(=O)Nc2ccccc2)n1 (centres undefined),-8.06% (inactive),–
Cc1ccc(-n2[nH]c(=O)c3cccnc32)cc1,17% (inactive),–
O=S(=O)(O)c1cc(N=Nc2cccc3ccccc23)c(O)c2ncccc12,-9.94% [at 11.4 µM] (inactive),–

Structure (SMILES),"activity, negative = inhibition",AC50
COCCn1c(=O)c(-c2cccs2)nc2cncnc21,-11.4% (inactive),–
COc1ccc(NC(=O)CN(C)S(=O)(=O)c2ccc(Cl)cc2)c([N+](=O)[O-])c1,-19.3% (inactive),–
CCOC(=O)Nc1ccc(C)cc1NC(=O)OCC,10.5% (inactive),–
N[C@@H](C(=O)O)c1cc(O)ccc1Cl,4.25% (inactive),–
N#CCCn1c(=O)c(CCc2ccccc2)nc2cnc(Oc3ccccc3)nc21,-1.17% (inactive),–
COCCn1c(=O)c(-c2cccc(C#N)c2)nc2cnc(N3CCNCC3)nc21,-6.32% (inactive),–
CNc1ncnc2c1ncn2[C@H]1C[C@H](OP(=O)(O)O)[C@H](COP(=O)(O)O)O1,–,5.01 µM (active)
O=C(O)c1cccc(CN2CCCCC2)c1,–,1 µM (active)
COC(=O)[C@@H]1C[C@H]1[C@@H](NC(=O)c1ccccc1)c1ccccc1,-12% (inactive),–
COC(=O)N1CCC2(CCN(C(=O)Nc3ccccc3)CC2)CC1,-11.2% (inactive),–
Cc1nc2c(C#N)c(C)[nH]n2c(=O)c1Cc1ccccc1,-0.766% (inactive),–
COc1ccc(-c2nc(CSCC(=O)NCC3CCCO3)c(C)o2)cc1OC (centres undefined),-17.1% (inactive),–
Fc1ccc(-c2ccnc3nc(N4CCOCC4)nn23)cc1,-4.82% (inactive),–
COc1ccc2nc(N)sc2c1,-5.21% (inactive),–
COc1ccccc1CCn1c(=O)c(-c2ccc(F)cc2)nc2cncnc21,12.9% (inactive),–
CCCCCCCCCCCCCCC[C@@H](O)[C@@H](N)CO,–,7.94 µM (active)
O=C(O)CSc1cc(-c2ccccc2)nc2ccccc12,3.96% [at 11.4 µM] (inactive),–
CCOC(=O)c1cc(-c2ccc(Cl)cc2)nc2c1c(C)nn2CCC#N,-25.2% (inactive),–
NNCCc1ccccc1,–,6.31 µM (active) and 2.51 µM (active)
CC(=O)Nc1ccc(N2C(=O)CC(c3ccccc3)CC2=O)cc1,-0.454% (inactive),–
CC1(C)CCC(C)(C)c2cc(C(=O)Nc3ccc(C(=O)O)cc3)ccc21,-18.8% (inactive),–
CCOc1cc(/C=C2/NC(=O)N(CC(=O)Nc3cccc(C)c3)C2=O)ccc1OC,27.9% (inactive),–
O=c1c(-c2ccccc2)c(O)c2cccc3c2n1CCC3,1.79% (inactive),–
O=c1nc2ccccc2c2n1CC(CN1CCN(c3cccc(Cl)c3)CC1)N2 (centres undefined),-35.5% (inactive),–
CCOc1ccc(N2C(=O)/C(=C/c3cccs3)N(CC(=O)OC)C2=S)cc1,-8.94% (inactive),–

Structure (SMILES),"activity, negative = inhibition",AC50
CCNc1ncc2nc(CCc3ccccc3)c(=O)n(Cc3ccc(F)cc3)c2n1,2.94% (inactive),–
CCCSc1nnc(CSc2nc3nc(C)cc(C)n3n2)o1,-9.07% (inactive),–
C[C@@H]1CN2[C@H](c3ccc(Br)cc3)[C@H](C)CC[C@H]2C(=O)O1,-10.6% [at 11.4 µM] (inactive),–
CC(C)CC(=O)N1CCN(Cc2cccc(F)c2)CC1,–,8.91 µM (active)
CC(=O)C1C(c2ccccc2OC(F)F)NC(=O)NC1(O)C(F)(F)F (centres undefined),-3.96% (inactive),–
COc1ccc2ccccc2c1/C=C\C(=O)c1ccccc1,7.33% [at 11.4 µM] (inactive),–
CCC1(O)c2ccccc2-c2ncccc21 (centres undefined),6.35% (inactive),–
Cn1c(C(N)=O)cnc1Sc1ncc(C(F)(F)F)cc1Cl,–,inactive
COC(=O)[C@@]1(Cc2ccc(OC)cc2)[C@H]2c3cc(C(=O)N4CCCC4)n(CCc4c[nH]c5ccc(O)cc45)c3C[C@H]2CN1C(=O)c1ccccc1,4.23% (inactive),–
Clc1ccc(/C=N/Nc2nnc(-c3ncc[nH]3)c3ccccc23)cc1,-28.8% (inactive),–
COc1cccc([C@@H]2Oc3ccc(OC)cc3/C(=N/O[C@@H](C)CN3CCCc4nc(C)c(C)cc43)[C@@H]2O)c1,–,3.98 µM (active)
O=C(Nc1c2c(nn1-c1ccc(F)cc1)CS(=O)(=O)C2)C12CC3CC(CC(C3)C1)C2,-0.0135% (inactive),–
Cc1cccc(CNc2ncnc3ccc(-c4c(C)noc4C)cc23)c1,–,15.8 µM (active)
N=C(N)SCCSC(=N)N,5.17% [at 11.4 µM] (inactive),–
COc1cc(CNCc2ccccn2)ccc1OCc1ccc(Cl)cc1Cl,–,12.6 µM (active)
C[C@@H](C(=O)Nc1ccc2ccccc2c1)[C@@H]1C[C@@]1(C)[C@@H](NS(=O)(=O)c1ccc(-c2ccccc2)cc1)c1ccccc1,3.73% (inactive),–
CCN(CC(=O)Nc1ccc(N2CCOCC2)cc1)Cc1nc2ccccc2c(=O)[nH]1,17.5% (inactive),–
CC(C)(C)N1C(=O)[C@H]2[C@H]3[C@H](O)[C@H](O)C/C(=N/NC(=O)OCc4ccccc4)[C@@H]3CC[C@@H]2C1=O,-18.8% [at 11.4 µM] (inactive),–
CCCn1c(=O)c2[nH]c(-c3ccc(OCC(=O)NCCN)cc3)nc2n(CCC)c1=O,-3.55% (inactive),–
O=C(/C=C/c1ccco1)NC(=S)Nc1ccc(N2CCOCC2)c(Cl)c1,2.74% (inactive),–
C=CCN1CCc2c(cc(O)c(O)c2Cl)[C@H](c2ccccc2)C1,–,25.1 µM (active)
O=C(c1cccc(F)c1)N1CCC2(CCCN(c3ccc(-c4ccccc4)cc3)C2)CC1,3.09% (inactive),–
CCOc1cc(CNCCc2ccc(S(N)(=O)=O)cc2)ccc1OCc1ccc(Cl)cc1,–,8.91 µM (active)
CCCNC(=O)OC[C@@H]1O[C@H](CCO/N=C(\C)CCN2CCc3nc(CC)c(CC)cc3C2)C=C[C@@H]1Oc1ccc(OC)cc1,-13.6% [at 11.4 µM] (inactive),–

# From PubChem BioAssay AID1851 (National Center for Advancing Translational Sciences (NCATS), 2009)
